Results filed as inconclusive are left out. Active and inactive are the calls of the source. The call rests on the fitted dose curve; in most records, active means well fitted inhibition curve with a large enough effect; inconclusive means small, poorly fitted or top-dose-only effect; inactive means flat fitted curve, though single readings scatter.
How the values were obtained:
Assay in all cases: qHTS profiling for inhibitors of Plasmodium falciparum proliferation (AID 504749); further: nearly all actives have a fitted effect of over 60% in size
Details in all cases: P. falciparum in erythrocytes, SYBR Green DNA, 72 h; series mostly up to 28.7 µM
CP256 = system: CP256
How it was run: (§1)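 P. falciparum-infected erythrocytes (0.3% parasitemia, 2.5% hematocrit final) were exposed to compounds for 72 h at 37 C in 5% CO2, then lysed with SYBR Green buffer overnight at room temperature; parasite DNA fluorescence was normalized to artemisinin and DMSO controls.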

CP260 = system: CP260
How it was run: as §1

CP262 = system: CP262
How it was run: as §1

CP265 = system: CP265
How it was run: as §1

CP266 = system: CP266
How it was run: as §1

CP268 = system: CP268
How it was run: as §1

CP269 = system: CP269
How it was run: as §1

CP286 = system: CP286
How it was run: as §1

CP291 = system: CP291
How it was run: as §1

CP297 = system: CP297
How it was run: as §1

CP305 = system: CP305
How it was run: as §1

CP315 = system: CP315
How it was run: as §1

CP325 = system: CP325
How it was run: as §1

CP329 = system: CP329
How it was run: as §1

CP335 = system: CP335
How it was run: as §1

DFO2036 = system: DFO2036
How it was run: as §1

DIV14 = system: DIV14
How it was run: as §1

DIV17 = system: DIV17
How it was run: as §1

DIV30 = system: DIV30
How it was run: as §1

Dd2 = system: Dd2
How it was run: as §1

ECU = system: ECU
How it was run: as §1

FAB9 = system: FAB9
How it was run: as §1

GB4 = system: GB4
How it was run: as §1

HB3 = system: HB3
How it was run: as §1

ICS = system: ICS
How it was run: as §1

JCK = system: JCK
How it was run: as §1

N140 = system: N140
How it was run: as §1

P93_24 = system: P93_24
How it was run: as §1

P94_40 = system: P94_40
How it was run: as §1

PAD = system: PAD
How it was run: as §1

PC15 = system: PC15
How it was run: as §1

PC26 = system: PC26
How it was run: as §1

PC49 = system: PC49
How it was run: as §1

SC27B = system: SC27B
How it was run: as §1

TAB109 = system: TAB109
How it was run: as §1

TAB113 = system: TAB113
How it was run: as §1

TAB165 = system: TAB165
How it was run: as §1

W2 = system: W2
How it was run: as §1

Measured: Potency

NS(=O)(=O)c1cc2c(cc1Cl)N[C@H](Cc1ccccc1)NS2(=O)=O
inactive: CP256 | CP260 | CP262 | CP265 | CP266 | CP268 | CP269 | CP286 | CP291 | CP297 | CP305 | CP315 | CP325 | CP329 | CP335 | DFO2036 | DIV14 | DIV17 | DIV30 | Dd2 | ECU | FAB9 | GB4 | HB3 | ICS | JCK | N140 | P93_24 | P94_40 | PAD | PC15 | PC26 | PC49 | SC27B | TAB109 | TAB113 | TAB165 | W2

Source: PubChem BioAssay (NCATS)
